From PubChem BioAssay (NCATS)
Results filed as inconclusive are left out. A call without a number means that no potency is given here. The source made the active and inactive calls. The call rests on the fitted dose curve; in most records, active means well fitted inhibition curve with a large enough effect; inconclusive means small, poorly fitted or top-dose-only effect; inactive means flat fitted curve, though single readings scatter.

System: CP238
Assay: qHTS profiling for inhibitors of Plasmodium falciparum proliferation (AID 504749); further: nearly all actives have a fitted effect of over 60% in size
Settings: P. falciparum in erythrocytes, SYBR Green DNA, 72 h; series mostly up to 28.7 µM
Outline: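 SYBR Green fluorescence of parasite DNA, read after lysis and overnight dark incubation, measured growth over 72 h in erythrocyte culture at 0.3% parasitemia and 2.5% hematocrit. Data normalised to DMSO and 0.29 uM artemisinin, with plate-drift correction.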
Potency means the concentration at half of the fitted maximal effect.

| SMILES | Potency |
| --- | --- |
| CC/C=C\C/C=C\C/C=C\C/C=C\C/C=C\C/C=C\CCC(=O)O | inactive |
| O=C(O)/C=C/c1ccccc1 | inactive |
| CC(=O)Oc1cccc(C(=O)O)c1OC(C)=O | inactive |
| CC(CNC(=O)c1cccnc1)NC(=O)c1cccnc1 (stereo not given) | inactive |
| CN=C1C=CC(=C(c2ccc(N(C)C)cc2)c2ccc(N(C)C)cc2)C=C1 | 562 nM (active) |
| CC/C(=C(/CC)c1ccc(OP(=O)(O)O)cc1)c1ccc(OP(=O)(O)O)cc1 | inactive |
| ClC(Cl)Cl | inactive |
| CCCCCCCCCCCCCCCCCC[N+](C)(C)CCC[Si](OC)(OC)OC | inactive |
| Oc1cc(O)cc(O)c1 | inactive |
| CC(=O)Nc1c(I)c(C(=O)O)c(I)c(N(C)C(C)=O)c1I | inactive |
| CC(C)CCC[C@@H](C)[C@H]1CC[C@H]2[C@@H]3CC=C4C[C@@H](O)CC[C@]4(C)[C@H]3CC[C@]12C | inactive |
| CCCCCCCCCCCCOCCCN | inactive |
| CC(C)(C)c1ccc2c(S(=O)(=O)O)c(C(C)(C)C)ccc2c1 | inactive |
| CCSc1ccc2c(c1)N(CCCN1CCN(C)CC1)c1ccccc1S2 | inactive |
| c1ccc(-n2cnnn2)cc1 | inactive |
| CN1CCC(OC(=O)C(Oc2ccc(Cl)cc2)Oc2ccc(Cl)cc2)CC1 | inactive |
| CC(C)Cc1ccc([C@@H](C)C(=O)NS(C)(=O)=O)cc1 | inactive |
| CCCc1ccc(C(=O)O)cc1 | inactive |
| CNC(=O)c1c(I)c(C(=O)NCC(=O)Nc2c(I)c(C(=O)O)c(I)c(C(=O)NCCO)c2I)c(I)c(N(C)C(C)=O)c1I | inactive |
| CC1CC(O)CC(C)(C)C1 (stereo not given) | inactive |
